Among the data in PubChem BioAssay AID2284330 (EPA ToxCast) are outcome and AC50 values, retold here.

Results filed as inconclusive are left out. Calls of active or inactive are those of the source. How the source made its calls: active means hit-call score of the fitted dose curve at least 0.9, where 1 is the maximum; inconclusive means response in the unintended direction; inactive means score below 0.9.

For this experiment, the system named is frog Glucocorticoid Receptor (GR), gene 397897. Briefly: ATG_frGR_EcoTox2: Attagene TRANS-FACTORIAL EcoTox-2 HepG2 Assay for frog Glucocorticoid Receptor (GR). On the procedure: ATG_EcoTox2 is a cell-based, multiplexed assay created by modifying the existing Attagene TRANS-FACTORIAL system to include a panel of nuclear receptors from some or all the following species: human (Homo sapiens), african clawed frog (Xenopus laevis), rainbow trout (Oncorhynchus mykiss), japanese medaka (Oryzias latipes), and zebrafish (Danio rerio). The ECOTOX2-FACTORIAL format uses HepG2, a human liver cell line, with measurements taken at 24 hours after chemical dosing in a 24-well plate. ATG_frGR_EcoTox2 is one of 29 assay components calculated in the ATG_EcoTox2 assay. It is designed to make measurements of mRNA induction, a form of inducible reporter, as detected with fluorescence intensity signals by Reverse transcription polymerase chain reaction (RT-PCR) and Capillary electrophoresis technology.The assay endpoint ATG_frGR_EcoTox2 was analyzed in the positive analysis fitting direction relative to DMSO as the negative control and baseline of activity. Using a type of inducible reporter, measures of mRNA for gain-of-signal activity can be used to understand the reporter gene at the transcription factor-level as they relate to the gene for glucocorticoid receptor. Furthermore, this assay endpoint can be referred to as a primary readout, because this assay has produced multiple assay endpoints where this one serves a reporter gene function. To generalize the intended target to other relatable targets, this assay endpoint is annotated to the nuclear receptor intended target family, where the subfamily is steroidal.
Human liver HepG2 cells are transiently transfected with multiple reporter transcription units (MRTUs) in 6-well plates using FuGene 6 reagent (Roche; 3 ml FuGene/1 mg DNA). The MRTU constructs are regulated by a cis-regulating element (promoter). Each RTU expresses a GAL4-UAS that regulates the transcription of a nearby target reporter gene sequence. A major difference between the CIS and TRANS system is that in CIS activities of endogenous TFs are measured, whereas the TRANS assay evaluates changes in activities of exogenous, chimeric NR-Gal4 proteins. […] At the end of 24 hour incubation, total RNA was isolated using TriZol reagent (Invitrogen). The isolated RNA is then reverse-transcribed using oligo(dT) primer and Mo-MLV reverse transcriptase (Invitrogen) with DNAse I (Ambion) treatment for 30 min. The one-tenth of the produced cDNA was amplified by PCR using Taq DNA polymerase (Invitrogen) and two reporter sequence-specific primers. The PCR products were fluorescently labeled by primer extension with 6-arboxyfluorescein (6-FAM) 5'-labeled reporter sequence-specific primer (2 min at 95 C, 20 s at 68 C and 10 min at 72 C) and these products were digested with 5U of HpaI (New England Biolabs) for 2h at 37 C. The fragments were purified using Qiaquick PCR columns (Qiagen), analyzed on an ABI 3130xL genetic analyzer (Applied Biosystems) with peak positions identified by using a set of X-rhodamine (ROX)-labeled MapMarker1000 molecular weight standards (BioVentures). The raw capillary electrophoresis data was processed using Attagraph software (Attagene).
As to `Cc1ccc(C)c(OCCCC(C)(C)C(=O)O)c1`, the outcome was inactive.

As to `C[C@]12C=CC(=O)C=C1CC[C@@H]1[C@@H]2C(=O)C[C@@]2(C)[C@H]1CC[C@]2(O)C(=O)CO`, the call was inactive.

On to `CC(C)OC(=O)C(C)(C)Oc1ccc(C(=O)c2ccc(Cl)cc2)cc1`, for which the outcome was inactive. With `Cc1cccc(Nc2cc(Cl)nc(SCC(=O)O)n2)c1C`, the outcome was inactive.

For `CC(C)(Oc1ccc(CCNC(=O)c2ccc(Cl)cc2)cc1)C(=O)O`, the result was inactive. Same read-out and setting: under `CC(C)(Oc1ccc(C2CC2(Cl)Cl)cc1)C(=O)O` (stereo unspecified) stands “inactive”. For the compound `CN(CCOc1ccc(CC2SC(=O)NC2=O)cc1)c1ccccn1` (stereo unspecified), the AC50 (as a rule, the concentration at which the activity in the assay is half-maximal) was 30.8 µM (active). Still for that read-out and setting: under `C[C@@H]1C[C@H]2[C@@H]3CCC4=CC(=O)C=C[C@]4(C)[C@@]3(F)[C@@H](O)C[C@]2(C)[C@@]1(O)C(=O)COP(=O)(O)O` stands 0.00998 µM (active). As for `C=C(c1ccc(C(=O)O)cc1)c1cc2c(cc1C)C(C)(C)CCC2(C)C`, the compound was classed as inactive. Turning to `CC(c1cc2ccccc2s1)N(O)C(N)=O` (stereo unspecified), the AC50 was 34.3 µM (active). For `CC(C)(Oc1ccc(Cl)cc1)C(=O)O`, the result was inactive.
